This is a sample that favours compounds with a hit; in the whole collection about 5.9% have one here.
LANA-H2A inh = blocks KSHV LANA binding to histone H2A/H2B; inhibition, % (concentration not given with the values); actives 0.6% (n = 320,000); Q9QR71; cell-free LANA-H2A/H2B peptide, fluorescence polarization; AID 2629; in the data active means inhibition mostly above about 10%, no sharp cut-off; inactive means mostly below about 6.7%
rCAG binder = r(CAG) repeat RNA binding; TO-PRO-1 dye displacement fluorescence; inhibition, % at 3 µM; actives 1.3% (n = 370,000);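 active means inhibition above the plate cutoff, the mean of all test compounds on that plate plus 3 SD, cut at about 35% in these data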;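 further: 0% = DMSO alone and 100% = 100 µM mitoxantrone as full dye displacement; higher means more dye released from RNA so lower well fluorescence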
Rtt109 Vps75 = inhibitors of Candida albicans Rtt109/Vps75 histone acetyltransferase; purified Rtt109/Vps75, ThioGlo CoA-SH fluorescence, 4 h; Q5AAJ8; inhibition, % at 34.9 µM; AID 540336; actives 0.16% (n = 330,000);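 active means inhibition of at least 50% in every replicate; inconclusive means best replicate reaches 50% inhibition but some replicates fall short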
ALR inh = inhibitors of human sulfhydryl oxidase ALR. purified ALR, DTT oxidation, H2O2 HRP-luminol luminescence. inhibition, % (no concentration beside the values). actives 3.8% (n = 290,000);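 active means mean replicate inhibition above about 79%, with every replicate also reaching it, limit read from the data; inconclusive means only one of the two criteria met; inactive means mean below limit and not every replicate reaching it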
Target sequence (P55789 whole entry, looked up): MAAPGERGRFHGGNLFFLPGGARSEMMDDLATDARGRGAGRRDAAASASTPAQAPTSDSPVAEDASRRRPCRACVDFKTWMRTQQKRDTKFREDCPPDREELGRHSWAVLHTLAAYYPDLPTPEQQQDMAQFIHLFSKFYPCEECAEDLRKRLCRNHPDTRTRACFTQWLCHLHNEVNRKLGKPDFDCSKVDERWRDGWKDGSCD
ABHD5 PLIN5 PPI = ABHD5-PLIN5 protein interaction inhibition; Q00G26+Q8WTS1; Split G. princeps luciferase complementation, luminescence, 4 h; inhibition, % at 4 µM; actives 0.78% (n = 360,000);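 active means inhibition above the mean inhibition across every tested compound plus 3 SD, cut at about 22% in these data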;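 further: 0% = DMSO only wells and the 100% control is not disclosed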
PRMT1 inh = PRMT1 (human) inhibition, primary screen. recombinant PRMT1, activity-based probe fluorescence polarization. actives 1.3% (n = 370,000). inhibition, % at 2.79 µM. Q99873;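 active means inhibition above about 21% made by adding two undisclosed values, limit read from the data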
* marks the source's active call; other numbers are inactive results; ? = inconclusive; · = not tested or not shown.

SMILES	LANA-H2A inh	rCAG binder	Rtt109 Vps75	ALR inh	ABHD5 PLIN5 PPI	PRMT1 inh
COC(=O)C12C=C3CC(C4CC4)=C3C(=O)N1Cc1[nH]c3ccccc3c1C2 (stereo not given)	·	5.6	·	·	·	10.5
C=CCn1c(-c2ccc(Cl)cc2)c[nH]c1=S	-0.6	-2.7	18.4	97.1*	-11.0	13.3
COc1cc(C(=O)Nc2scc(-c3ccccc3)c2C(=O)O)cc(OC)c1OC	5.5	49.3*	-2.1	13.5	-3.5	5.0
Cn1cnnc1SCC(=O)Nc1ccccc1	1.4	2.1	-21.1	-14.6	1.7	-0.8
COc1ccccc1N(CC(=O)NCc1ccco1)S(=O)(=O)c1ccc(C)cc1	-5.5	9.8	0.2	9.2	6.9	21.5*
CS(=O)c1ccccc1O (stereo not given)	38.7*	4.2	0.7	-5.2	3.2	-0.5
COc1ccc(-c2nc(CS(=O)CC(=O)NC3CCCCCC3)c(C)o2)cc1 (stereo not given)	0.3	-2.3	-0.7	98.2*	1.9	5.0
O=C(COC(=O)c1cccc(-n2cnnn2)c1)c1ccc(F)c(F)c1	·	3.7	·	·	-7.7	2.6
COC1=C(Nc2ccc(O)cc2)C(=O)c2ccccc2C1=O	0.5	-0.7	3.9	98.7*	-8.3	-2.8
COC(=O)Cn1c(=O)c(C(=O)CCl)c(N)n(Cc2ccccc2)c1=O	3.8	0.8	-10.7	-0.5	-0.4	-0.2
COc1ccccc1N1C(=O)CC(Nc2ccc(N3CCOCC3)cc2)C1=O (stereo not given)	-0.1	13.2	8.6	99.5*	-5.7	21.8*
C=CCNc1nc(C(=O)OCC(=O)Nc2ccc(S(N)(=O)=O)cc2)cs1	-3.4	20.4	2.1	98.3*	-0.3	6.7
CSC1=NSC2=NC(=O)/C(=C/c3coc4ccc(O)cc4c3=O)C(=N)N12	-8.5	-189.9	8.2	21.8	5.0	25.0*
CCOC(=O)N1CCN(C(=O)c2cc(COc3ccc(OC)cc3Cl)on2)CC1	-0.9	-4.8	-1.5	1.5	-1.2	3.1
CCN(CC(=O)NCc1ccc(Cl)cc1)C(=O)c1cc(OC)cc(OC)c1	5.5	-7.8	-3.5	-3.8	-5.9	1.1
CCOC(=O)C1(C)CCCN(C(=O)c2ccccc2C(F)(F)F)C1 (stereo not given)	·	-2.2	·	·	4.7	0.6
CC1=CC(C)(C)N(C(=O)CCl)c2cc(C)ccc21	2.5	-7.0	-3.8	2.5	-3.1	-0.2
C[C@@H]1CN([C@@H](C)CO)C(=O)CCCn2cc(nn2)CO[C@H]1CN(C)C(=O)c1cc(-c2ccccc2)on1	·	-0.1	·	·	-6.5	2.3
CC(=O)c1ccc(N2CCN(CC(O)COC(c3ccccc3)c3ccccc3C)CC2)cc1 (stereo not given)	-3.4	-1.9	-4.0	-2.6	-1.1	0.7
CC1CCN(C(=O)C(C)NCc2ccc(F)cc2)CC1 (stereo not given)	2.7	-0.9	-1.9	3.7	-4.1	2.2
CC(C)C[C@H]1CN(CCCC[C@@H]2CNC(=O)C(=O)N2CCc2ccccc2)C(=O)C(=O)N1CCc1ccc(O)cc1	·	0.8	·	·	2.3	0.5
Oc1ccc(-c2nccc(-c3cccs3)n2)cc1	-0.1	5.4	15.1	88.6*	0.2	-2.8
COc1cc(/C=C2/C(=O)CNC2=O)ccc1O	9.5	-28.1	·	99.0*	0.3	5.2
COC(=O)c1cc2c(c3c4ccccc4n(S(=O)(=O)c4cccc(C)c4)c13)C(=O)N(Cc1ccc(N(C)C)cc1)C2	·	15.9	·	·	·	22.2*
Cn1c(=Nc2ccc(N3CCOCC3)cc2)ccc2ccccc21	0.9	1.4	-0.3	99.2*	3.7	-3.2
SMILES	LANA-H2A inh	rCAG binder	Rtt109 Vps75	ALR inh	ABHD5 PLIN5 PPI	PRMT1 inh
CC1CC(N(C(=O)c2ccco2)c2ccccc2)c2ccccc2N1 (stereo not given)	1.5	-2.0	-10.1	97.5*	-2.2	-0.4
COc1ccc(-c2n[nH]c(=S)n2-c2ccc(C)cc2)cc1OC	-16.0	1.2	-1.4	89.5*	-11.8	-0.7
CCS(=O)(=O)c1ncc(Cl)c(C(=O)Nc2ccccc2OC)n1	-1.6	-0.4	2.0	·	8.3	-0.4
CCCCNC(=O)C1(C)CCCCN1C(=O)c1c(C)noc1C (stereo not given)	·	2.6	·	·	0.6	1.3
CC1CCC(C(C)C)C(OCC(O)C[N+]2(C)CCCCC2)C1 (stereo not given)	-7.7	-1.2	9.4	99.3*	-1.3	1.1
CC1(C)CC(=O)C=C(c2ccccc2-c2cccc(C(N)=O)c2)C1=O	·	1.9	·	·	·	3.6
CC1CN(S(=O)(=O)c2ccc(C(=O)Nc3nnc(-c4ccco4)o3)cc2)CC(C)O1 (stereo not given)	-0.8	17.1	2.2	86.8*	0.1	-3.9
COc1ccc(N(C)S(=O)(=O)c2cccc(C(=O)Nc3nnc(C4CC4)s3)c2)cc1	2.9	19.6	6.0	-4.5	-4.3	3.2
N#Cc1ccc(/C=C2\CC3(OC(=O)c4cccc(F)c4)CCCN2C3)cc1 (stereo not given)	·	-1.6	·	·	·	-2.2
COc1cc(/C=C/c2ccc(O)cc2)cc(OC)c1	-1.7	13.4	-2.6	80.0*	-2.4	-0.5

Bioassay records deposited in PubChem BioAssay by several laboratories.
